# Source: publication PMC5540273 (PLoS ONE, 2017)
# Columns and labels:
# Settings in all cases: concentration: 1 μM, replicates: in singlicate; n = 1
# HASPIN = tested on: T1, HASPIN
# T1 construct: gene GSG2
# HCK = tested on: HCK
# HIPK1 = tested on: HIPK1
# HIPK2 = tested on: HIPK2
# HIPK3 = tested on: HIPK3
# HIPK4 = tested on: HIPK4
# HPK1 = tested on: HPK1
# HUNK = tested on: HUNK
# ICK = tested on: ICK
# IGF1R = tested on: IGF1R
# IKK-alpha = tested on: T2, IKK-alpha
# T2 construct: gene CHUK
# IKK-beta = tested on: T3, IKK-beta
# T3 construct: gene IKBKB
# IKK-epsilon = tested on: T4, IKK-epsilon
# T4 construct: gene IKBKE
# INSRR = tested on: INSRR
# INSR = tested on: INSR
# IRAK1 = tested on: IRAK1
# IRAK3 = tested on: IRAK3
# IRAK4 = tested on: IRAK4
# ITK = tested on: ITK
# [1] = tested on: JAK1(JH1domain-catalytic)
# 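Further: KINOMEscan kinase panel screen.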
SMILES,%Inh (HASPIN) [%],%Inh (HCK) [%],%Inh (HIPK1) [%],%Inh (HIPK2) [%],%Inh (HIPK3) [%],%Inh (HIPK4) [%],%Inh (HPK1) [%],%Inh (HUNK) [%],%Inh (ICK) [%],%Inh (IGF1R) [%],%Inh (IKK-alpha) [%],%Inh (IKK-beta) [%],%Inh (IKK-epsilon) [%],%Inh (INSRR) [%],%Inh (INSR) [%],%Inh (IRAK1) [%],%Inh (IRAK3) [%],%Inh (IRAK4) [%],%Inh (ITK) [%],%Inh [1] [%]
CCn1c(-c2nonc2N)nc2c(C#CC(C)(C)O)ncc(OCCCCN)c21.O=C(O)C(F)(F)F.O=C(O)C(F)(F)F [GSK507274],0,0,47,57,100,0,49,0,11,12,24,43,33,0,0,26,0,20,15,21
Cn1cc(-c2ccc3c(c2)CCN3C(=O)Cc2cccc(F)c2)c2c(N)ncnc21 [GSK2603358],0,13,0,0,8,0,57,13,0,23,15,43,76,0,0,41,0,22,11,18
O=C(Nc1cccc(-c2nn3ccccc3c2-c2ccnc(Nc3cccc(C(F)(F)F)c3)n2)c1)c1c(F)cccc1F [GSK292658],0,96.9,0,0,0,0,21,0,0,0,0,3,1,12,16,0,0,12,6,0
COC(=O)Nc1nc2cc(Oc3ccc(NC(=O)Nc4cc(C(F)(F)F)ccc4F)cn3)ccc2[nH]1.Cl.Cl [GW681170],47,15,0,0,0,91.6,16,7,0,12,66,17,0,0,0,49,0,3,0,30
COc1cc(Nc2ncc3c(C)nc(-c4cc5ccccc5[nH]4)n3n2)cc(OC)c1OC [GW869516],0,16,79,0,0,17,2,0,0,0,0,0,0,53,4,2,20,0,43,0
Cn1cc(-c2[nH]c3cc(NC(=O)[C@H](N)C4CCCCC4)cc4c3c2C=NNC4=O)cn1,52,96.9,88,80,80,89,65,0,0,0,15,10,73,4,0,77,20,93.3,34,61
COc1ccc(-c2coc3ccc(-c4nnc(SCc5ccc(OC)c(C(F)(F)F)c5)o4)cc23)cc1,0,38,12,17,14,0,4,0,7,12,25,6,22,0,25,10,4,14,25,0
NCCCC(NC(=O)c1cc(Br)c(-c2ccnc3[nH]ccc23)s1)c1ccccc1.O=C(O)C(F)(F)F.O=C(O)C(F)(F)F (centres unmarked) [GSK1287544],95.7,0,39,14,62,82,62,0,23,2,48,58,0,1,0,94.8,0,7,12,72
Cc1ccc(C)c(NC(=O)NC2CCN(c3ccnc(Nc4ccc(F)cc4)n3)C2)c1 (centres unmarked) [GSK1379720],44,0,0,10,0,0,45,0,0,25,32,18,3,0,0,40,0,20,5,12
CC(C)(C)c1ccc2nccc(Nc3cccc(O)c3)c2c1 [GW856795],27,60,18,50,0,0,37,0,24,0,31,0,0,0,0,0,0,0,19,0
Fc1ccc(-c2ncn(C3CCNCC3)c2-c2ccnc(Oc3ccc(-c4ccccc4)cc3)n2)cc1 [SB-245391],24,31,5,0,31,27,29,38,25,48,32,32,0,37,22,11,0,0,0,10
O=C(Nc1cccc(Oc2ccc3nc(NC(=O)C4CC4)cn3n2)c1)c1ccccc1C(F)(F)F,0,69,28,0,0,1,10,0,0,0,0,0,0,0,0,0,5,0,0,8
COc1cc(Nc2nccc(-c3c(-c4cccc(NC(=O)c5c(F)cccc5F)c4)nn4ccccc34)n2)cc(OC)c1OC [GSK323521],0,0,12,0,16,14,50,24,0,32,0,25,65,13,13,10,22,0,13,5
Cl.c1ccc(-c2ccc3c(Nc4ccc5[nH]ncc5c4)ccnc3c2)nc1 [GW440137],6,16,62,47,51,0,23,9,0,12,10,15,17,0,15,18,26,12,7,26
O=C(Nc1cccc(-c2nn3ncccc3c2-c2ccnc(Nc3ccccc3)n2)c1)c1c(F)cccc1F [GSK198271],0,99.3,0,0,9,28,43,3,0,24,0,0,0,0,28,0,0,11,12,5
CN(c1ccc(NC(=O)Nc2cc(C(F)(F)F)ccc2F)cc1)c1ccnc(Nc2ccc(S(N)(=O)=O)cc2)n1 [GW809893],2,98.3,59,64,84,99.1,99.4,15,21,0,82,44,7,13,15,49,51,6,59,95.3
